# According to PubChem BioAssay AID588342 (National Center for Advancing Translational Sciences (NCATS), 2011):
# Out of some 360,000 compounds screened, about 25,000 (6.9%) were called active. Roughly 9% stayed inconclusive and do not appear here. Only a selection was taken, and actives are over-represented in it overall. A number with no mark means an inactive call. Calls follow the shape of the dose curve; as a rule, active = well fitted inhibition curve with a large enough effect; inconclusive = small, poorly fitted or top-dose-only effect; inactive = flat fitted curve, though single readings scatter.
# Target: Luciferin 4-monooxygenase (Photinus pyralis) (UniProt P08659)
# Test: qHTS profiling assay for firefly luciferase inhibitor/activator using purifed enzyme and Km concentrations of substrates (counterscreen for miR-21 project); also: nearly all actives have a fitted effect of over 55% in size;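 as to activity change, negative = inhibition: plate controls were vehicle for no effect and reference inhibitor for full effect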
# Settings: purified FLuc, luminescence inhibition; series mostly up to 57.5 µM; activity change, negative = inhibition: at the top concentration
# Procedure, shortened: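 Purified P. pyralis luciferase (10nM final) with 10uM D-luciferin and 10uM ATP (Km levels) in 50mM Tris acetate pH 7.5, 10mM Mg acetate, 0.01% Tween-20, 0.05% BSA; qHTS 6-point titration, ~60 µM downward; luminescence read.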
# Potency is read from the fitted curve at half-maximal effect.
# Luciferin 4-monooxygenase (Photinus pyralis), sequence (P08659 whole entry, looked up): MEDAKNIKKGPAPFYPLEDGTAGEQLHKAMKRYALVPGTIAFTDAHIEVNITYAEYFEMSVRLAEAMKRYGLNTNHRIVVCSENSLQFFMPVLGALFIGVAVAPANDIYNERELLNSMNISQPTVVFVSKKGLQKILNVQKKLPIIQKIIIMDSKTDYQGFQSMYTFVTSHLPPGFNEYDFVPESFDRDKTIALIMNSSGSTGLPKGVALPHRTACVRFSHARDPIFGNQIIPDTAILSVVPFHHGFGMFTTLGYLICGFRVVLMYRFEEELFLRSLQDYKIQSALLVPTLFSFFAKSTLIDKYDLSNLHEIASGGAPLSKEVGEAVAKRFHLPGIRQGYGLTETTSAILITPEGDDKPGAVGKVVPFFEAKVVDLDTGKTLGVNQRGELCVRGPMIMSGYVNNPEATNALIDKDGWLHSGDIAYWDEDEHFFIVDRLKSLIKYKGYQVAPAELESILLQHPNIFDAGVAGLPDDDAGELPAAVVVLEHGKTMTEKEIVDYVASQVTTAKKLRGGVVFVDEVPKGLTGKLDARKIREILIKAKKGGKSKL
Compound,"activity change, negative = inhibition",Potency
Cc1nn2c(=O)cc(COC(=O)CNC(=O)c3ccc(F)cc3)nc2s1,2.08%,–
O=C(Nc1ccc(NC(=O)c2ccc3c(c2)OCO3)cc1)c1cccc(Cl)c1,-0.291%,–
CCc1nc2sc3c(Cl)ncnc3c2c2c1CCCC2,0.217%,–
COc1ccc(F)cc1C(=O)COC(=O)c1n[nH]c(=O)c2ccccc12,-1.17%,–
CCc1noc(C)c1C(=O)Nc1nc(-c2ccccc2)cs1,–,19 µM (active)
O=C1CCCc2c1nc(-c1cccc(Cl)c1)n2O,-0.28%,–
Cc1ccc(C)c(Cn2c(=O)n(CCC(=O)NCc3ccc4c(c3)OCO4)c(=O)c3sccc32)c1,1.45%,–
O=C(CSC(=S)N1CCOCC1)c1ccccc1,–,3.01 µM (active)
CCOc1ccc(NC(=O)CCC(=O)NNC(=O)NC2CCCCC2)cc1,1.41%,–
COc1cc(C=O)ccc1Oc1nnnn1-c1ccccc1,5.93%,–
Cc1ccc2sc(NNC(=O)c3ccc4c(c3)OCCO4)nc2c1C,-4.15%,–
O=C(Nc1ccccc1-c1nc2ccccc2[nH]c1=O)c1cccs1,-3.19%,–
COc1ccc(-c2cc(-c3ccccc3)nc3c2COc2ccc(Cl)cc2-3)cc1,-0.771%,–
COc1ccc(N2C(=O)CC(Nc3ccc(F)cc3)C2=O)c([N+](=O)[O-])c1 (stereo not drawn),0.0586%,–
Cc1cc(C)c2oc(C(=O)Nc3ccc(S(=O)(=O)Nc4nccc(C)n4)cc3)cc(=O)c2c1,-0.483%,–
Cc1ccc(-c2nc(Cn3c(=O)cc(-c4ccccc4)c4c(C)nn(C)c43)c(C)o2)cc1,-6.05%,–
CCC(Sc1nc2n[nH]c(C)c2c(=N)n1-c1ccccc1Cl)C(=O)N(CC)CC (stereo not drawn),5.14%,–
O=C(C1CC(=O)N(C2CCCC2)C1)N1CCN(c2cccc(C(F)(F)F)c2)CC1 (stereo not drawn),3.15%,–
c1ccc(-c2csc(N3CCc4ccccc4C3)n2)cc1,–,12 µM (active)
CS(=O)(=O)c1ccc2nc(NC(=O)c3ccc(Cl)nc3)sc2c1,–,21.3 µM (active)
CCN(CC)CCCSc1nc2ccccc2s1,-18.5%,–

Compound,"activity change, negative = inhibition",Potency
Cc1onc(-c2ccccc2Cl)c1C(=O)NCCn1ccc2ccccc21,11.8%,–
CCOC(=O)c1cc2c(=O)n3ccccc3nc2n(CC2CCCO2)c1=NC(=O)c1ccc(C(C)(C)C)cc1 (stereo not drawn),1.25%,–
Cc1ccc(S(=O)(=O)N2CCC(C(=O)OCC(=O)N(C)c3ccccc3)CC2)cc1C,9.29%,–
C[C@@H]1C[C@@H]2O[C@H]2/C=C\C=C\C(=O)Cc2c(Cl)c(O)cc(O)c2C(=O)O1,-3.44%,–
Cc1ccc(-n2[nH]c(C)c(/C=N/NC(=O)c3cccc([N+](=O)[O-])c3)c2=O)cc1C,–,0.426 µM (active)
CC1=CC2=NC(=O)/C(=C/c3coc4ccccc4c3=O)C(=N)N2O1,-16.2%,–
CCOc1cccc2cc(C(=O)OCC(=O)Nc3c(C)cccc3CC)c(=O)oc12,–,15.1 µM (active)
Cc1ccc(S(=O)(=O)c2nc(-c3cccs3)oc2N2CCCCC2)cc1,-14%,–
O=C(O)/C=C\C(=O)Nc1ccc(OCc2ccccc2)cc1,–,19 µM (active)
Cc1cc(C)c(/C=C/c2onc(C)c2S(=O)(=O)N2CCC(C(=O)Nc3ccc(Cl)cc3C)CC2)c(C)c1,-0.359%,–
Cc1ccc(OC(=O)CCC(=O)Nc2ccc(Br)cc2)cc1,5.41%,–
CCN(CC(=O)Nc1ccc(OC)cc1)C(=O)CSCc1ccc(C)cc1,-1.05%,–
Cc1ccccc1OC/C(O)=C(\C#N)c1nc2ccccc2[nH]1,0.866%,–
Cc1ccc(NC(=O)CCC(=O)N2CCC(c3ccccc3)=N2)cc1S(=O)(=O)N1CCCCC1,1.57%,–
COc1ccc(NC(=O)CCCN2C(=O)CCn3nc(-c4cn(C)c5ccccc45)cc32)cc1OC,-11.5%,–
COc1ccccc1OCCNc1cc(N2CCOCC2)ccc1[N+](=O)[O-],–,15.1 µM (active)
O=C(Nc1ccccc1N1CCN(C(=O)c2ccccc2)CC1)c1ccc2c(c1)OCO2,7.45%,–
O=C1COc2ccc(C(=O)CSc3ccc(Br)cc3)cc2N1,-18.2%,–
Cc1ccc2c(=O)c(C(=O)c3ccc(F)cc3)cn(CC(=O)NC3CCCCC3)c2n1,-0.59%,–
S=C(c1ccccc1)N1CCCC1,-0.387%,–
N#Cc1nc(Cc2ccccc2)oc1NCCc1ccccc1,–,16.9 µM (active)

Compound,"activity change, negative = inhibition",Potency
COc1cccc(C(=O)NCCSc2ccc(Br)cc2)c1,-13.2%,–
O=C(CCc1ccccc1)NCc1ccc2c(c1)CCN2C(=O)c1ccccc1,-14%,–
CCn1c(COc2cccc(OC)c2)nnc1SCC(=O)N1CCOCC1,6.62%,–
N/C(=N\OC(=O)N1c2ccccc2Sc2ccccc21)c1ccc(Br)cc1,-12.5%,–
O=C(NCCCN1CCCC1=O)c1ccc(S(=O)(=O)Nc2ccccc2)cc1,-0.641%,–
Cc1nc(SCC(=O)NC2CCCCC2C)c(C#N)c(C)c1C (stereo not drawn),-0.552%,–
COc1ccccc1Nc1nnc(SC(C)C(=O)NC2CC2)s1 (stereo not drawn),3.74%,–
COc1cc(CN2CC(C)CC(C)C2)cc([N+](=O)[O-])c1O (stereo not drawn),-0.254%,–
CCOC(=O)c1c(C)[nH]c(C)c1S(=O)(=O)N1CCC(C(=O)Nc2ccc(C)c(Cl)c2)CC1,2.93%,–
Cn1c(-c2ccco2)nc2cc3ccccc3cc21,–,0.12 µM (active)
COC(=O)C1=C(C)NC(=O)/C1=C/c1ccc(CNS(=O)(=O)c2ccc(C)cc2)o1,2.37%,–
CCCn1ccc2c(OCC(=O)NCc3ccc(F)cc3)cccc2c1=O,5.31%,–
Cc1ccc(C(=O)Cc2nnc(C)s2)cc1,–,9.53 µM (active)
COc1ccccc1NC(=O)c1sc2nc(C)c(C(=O)Nc3ccc(Cl)cc3)c(-c3ccc(Br)cc3)c2c1N,-1.17%,–
O=C(CSc1nc2ccccc2o1)N/N=C/c1ccccc1C(=O)O,-4.26%,–
Cc1ccc(C)c(CSc2nc(-c3ccco3)nc3c2c(=O)n(C)c(=O)n3C)c1,0.834%,–
NS(=O)(=O)c1ccc(NS(=O)(=O)/C=C/c2ccccc2)cc1,14.2%,–
CCOc1cc(C2c3c(-c4ccc(Br)cc4)n[nH]c3C(=O)N2c2ccc(Cl)cc2)ccc1O (stereo not drawn),18.5%,–
CN(C)c1ccc(NC(=O)c2ccncc2)c2ccccc12,2.99%,–
CN(c1ccc2nc3ccccc3c(=O)n2n1)C1CCCCC1,–,0.169 µM (active)
CCOC(=O)N1CCC(NC(=O)CCc2ccccc2)CC1,0.99%,–
